This is a sample that favours compounds with a hit; in the whole collection about 11% have one here.
JMJD2A Tudor inh – inhibitors of human JMJD2A Tudor domain | O75164 | AlphaScreen JMJD2A-Tudor / H3K4me3 peptide binding | Potency, µM (highest dose often 114 µM), hits mostly inhibitors | hit rate 4.4% among 390,000; note: nearly all actives have a fitted effect of over 50% in size
G9a block – inhibitors of human histone lysine methyltransferase G9a; AID 504332; Potency, µM (titrated, usually from 102 µM), hits mostly inhibitors; G9a H3K9 monomethylation, AlphaScreen, 2 h; Q96KQ7; hit rate 8.8% among 350,000; note: nearly all actives have a fitted effect of over 75% in size
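Quantitative HTS format: methyltransferase activity on a biotin-tagged H3K9 peptide is measured by AlphaScreen, using a rabbit anti-monomethyl-H3K9 antibody with streptavidin donor and anti-IgG acceptor beads. Final levels are 20 nM enzyme, 500 nM peptide, 20 uM SAM; 2 h RT.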
VDR inh – vitamin D3 receptor (human) inhibition; hit rate 0.93% among 400,000; Potency, µM, usual class: inhibitors; P11473; AID 504847; VDR-SRC2-3 peptide fluorescence polarization, 2 h
Target sequence (P11473 whole entry, looked up): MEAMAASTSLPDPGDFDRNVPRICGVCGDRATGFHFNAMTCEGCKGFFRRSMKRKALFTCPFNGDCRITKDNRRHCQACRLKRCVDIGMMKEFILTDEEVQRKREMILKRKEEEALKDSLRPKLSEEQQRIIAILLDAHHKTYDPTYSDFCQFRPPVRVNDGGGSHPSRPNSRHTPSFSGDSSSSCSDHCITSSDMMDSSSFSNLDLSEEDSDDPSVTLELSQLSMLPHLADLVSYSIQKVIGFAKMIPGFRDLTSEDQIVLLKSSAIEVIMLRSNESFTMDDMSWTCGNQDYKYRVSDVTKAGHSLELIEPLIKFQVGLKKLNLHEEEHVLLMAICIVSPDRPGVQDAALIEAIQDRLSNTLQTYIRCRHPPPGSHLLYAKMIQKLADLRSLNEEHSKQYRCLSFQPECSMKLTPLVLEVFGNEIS
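Fluorescence polarization assay measuring small-molecule disruption of VDR binding to the coregulator peptide SRC2-3. Compounds were pin-transferred (23 nl) into the reagent mix and incubated 2 h at room temperature before reading.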
HP1b binding inh – inhibitors of HP1-beta chromodomain binding to methylated histone tails. P83916. AlphaScreen HP1-beta / biotin-H3K9me3 peptide binding. Potency, µM (series often up to 114 µM), usual class: inhibitors. hit rate 0.56% among 390,000. AID 540317; note: nearly all actives have a fitted effect of over 70% in size
Target sequence (P83916 whole entry, looked up): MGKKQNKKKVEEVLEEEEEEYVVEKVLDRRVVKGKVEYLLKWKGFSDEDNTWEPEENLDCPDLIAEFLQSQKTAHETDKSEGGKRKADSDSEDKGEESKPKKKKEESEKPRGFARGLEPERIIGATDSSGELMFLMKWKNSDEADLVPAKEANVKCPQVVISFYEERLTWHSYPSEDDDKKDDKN
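Compound inhibition of the preformed complex between 50 nM HP1-beta and 50 nM biotinylated H3K9me3 peptide was read by AlphaScreen. Buffer was PBS pH 7.4 with 0.01% Tween-20. Incubations ran 30 min at room temperature, with 10 ug/mL donor/acceptor beads.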
BAZ2B inh – blocks human BAZ2B | hit rate 4.4% among 360,000 | Q9UIF8 | AlphaScreen BAZ2B-H3K14Ac peptide displacement | AID 504333 | Potency, µM (highest dose often 114 µM), actives largely listed as inhibitors; note: nearly all actives have a fitted effect of over 60% in size
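Protein-peptide AlphaScreen: BAZ2B 50 nM, b-H3K14Ac 50 nM, 1x PBS pH 7.4 + 0.01% Tween-20. Preincubation 30 min RT; cpd 30 min RT (top 110 uM); beads 20 min RT, light-protected.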
PLK1 PBD inh – blocks phosphopeptide binding to human PLK1 polo-box domain. hit rate 2.8% among 360,000. Potency, µM, hits mostly inhibitors. P53350. Plk1 PBD binding of FITC phosphopeptide, fluorescence polarization; note: series mostly up to about 57 µM; nearly all actives have a fitted effect of over 65% in size
Hits are given with their value; i = inactive; ? = inconclusive; nt = no result shown; [ ] = dose if it differs, or a comment. Calls come from the whole dose curve; as a rule, active = well fitted curve in the direction sought with a large enough effect; inconclusive = small, poorly fitted or top-dose-only effect, or another doubt; inactive = no such curve, though single readings can be large; an effect the other way counts as inactive or inconclusive.

SMILES | JMJD2A Tudor inh | G9a block | VDR inh | HP1b binding inh | BAZ2B inh | PLK1 PBD inh
Cc1cc(Cl)c2oc(C(=O)N(C)CCc3cnn(C)c3)c(C)c2c1 | ? | i | i | i | i | 23.8µM
CC(=O)C1=C(C)NC(SCC(=O)Nc2nc3ccccc3s2)=C(C#N)C1c1ccc(Cl)cc1 (stereo unspecified) | i | 8.9µM | i | i | i | i
COc1ccc(Nc2nc(N/N=C/c3ccc(N(C)C)cc3)nc(C)c2[N+](=O)[O-])cc1 | ? | 5µM | i | i | ? | i
CCC(=O)Nc1ccc(-c2nnc3c4ccccc4c(C)nn23)cc1 | i | i | i | i | i | nt
O=C(NC1CCN(C(=O)NCc2ccccc2)CC1)c1ccccc1 | i | i | i | i | i | i
Oc1ccc(/C=N/NC2=NCCCCC2)cc1 | i | 39.8µM | i | i | i | i
Cc1ccc(NC(=O)COC(=O)CC2CCCC2)cc1Cl | nt | i | nt | nt | i | nt
CC(=C\C(=O)O)/C(=C\c1cccc2ccccc12)C(=O)O | i | i | i | i | i | i
CC(C)c1ccc(/C=N/NC(=O)c2nnn(-c3nonc3N)c2CN(C)C2CCCCC2)cc1 | i | i | i | i | i | ?
O=C(OCc1ccccc1)c1ccc2c(c1)-c1ccccc1C2=O | i | 5µM | i | i | i | i
O=C(Nc1ccc(N2CCCCC2)cc1)c1ccccn1 | ? | 44.7µM | i | ? | ? | i
Nc1nonc1-c1nc2ccccc2n1Cc1ccc(Cl)cc1 | i | i | i | i | i | i
O=C(Cc1cccs1)Nc1ccccn1 | i | ? | i | i | ? | i
C=CCC(C)(O)c1cccs1 (stereo unspecified) | nt | nt | i | nt | nt | nt
Cc1ccc(OCCn2cc(C(=O)c3ccco3)c3ccccc32)cc1C | i | i | i | i | ? | nt
O=C(O)COc1ccc(/C=C/c2nc3ccc([N+](=O)[O-])cc3s2)cc1 | i[11.4 µM] | i | 32µM | i | i | 24µM
Cc1ccc(/C=N/NC(=S)N2CCOCC2)cc1 | i | 28.2µM | i | i | ? | i
CCOc1ccc(-c2cc(N)n(S(=O)(=O)c3ccc(OC)c(OC)c3)n2)cc1 | i | i | i | i | i | i
Cn1c(=O)c2c(n(Cc3ccccc3)c1=O)NC(=O)C2CC(=O)O (stereo unspecified) | i | 44.7µM | i | i | i | i
CN1/C(=C\C=C2/C(=O)Oc3ccccc3C2=O)C(C)(C)c2ccccc21 | i | ? | i | i | ? | i
CC(=O)Nc1ccc2nc3c(=O)n(C)c(=O)n(C)c3nc2c1C | i | i | i | i | i | nt
Cc1ccc(-n2c(Cl)c(Cl)nc(Cl)c2=O)cc1 | i | ? | ? | i | ? | 2.7µM
Cc1occc1-c1nnc(SCC(=O)c2ccc(Cl)cc2)n1C | 70.8µM | i[12.7 µM] | ? | i | ? | i
CCOC(=O)c1c(-c2ccc(C)o2)csc1NC(=S)NC(=O)N(C)C | ? | ? | ? | ? | 44.7µM | ?
COC(=O)C1CC23C=CCN4CCC5(c6ccccc6NC15C2C)C43 (stereo unspecified) | ? | 40µM | i | i | i | i
SMILES | JMJD2A Tudor inh | G9a block | VDR inh | HP1b binding inh | BAZ2B inh | PLK1 PBD inh
CC(=O)NC(NC(=S)Nc1ccc(S(N)(=O)=O)cc1)C(Cl)(Cl)Cl (stereo unspecified) | i | 44.7µM | i | i | i | i
O=C(NC(=S)Nc1ncccn1)c1ccccc1Cl | ? | 79µM | i | i | i | i
C=CCNc1ncnc2c1ncn2[C@H]1CN(Cc2ccc(-c3ccccc3)cc2)C[C@@H](CO)O1 | nt | nt | nt | nt | nt | i
COc1ccc(-c2cc3nc(CCl)[nH]c(=O)c3s2)cc1 | ? | 50µM | i | i | i | i
CCc1nc2nc(C)c(NS(=O)(=O)c3ccc(Br)s3)c(=O)n2[nH]1 | ? | 50µM | i | i | i | i
COc1ccc(N2CSC3=C(C#N)C(c4cc(OC)ccc4OC)CC(=O)N3C2)c(OC)c1 (stereo unspecified) | 22µM | 2.2µM | 16µM | 16µM | 45µM | 3.8µM
Cc1cc(-c2n[nH]c(=S)n2/N=C/c2ccc(C)s2)n[nH]1 | 7.9µM | 1.8µM | i | i | ? | i
COCC1CCN(C(=O)c2oc3c(F)cccc3c2C)C1 (stereo unspecified) | i | ? | i | i | i | i
COc1ccc(-c2csc(Nc3cc(C)ccn3)n2)cc1C | ? | ? | i | i | i | i
CCOC(=O)c1cc(-c2ccco2)nn1-c1ccc(C)cc1 | i | 40µM | i | i | ? | i
OCCNc1nc(N2CCN(Cc3ccccc3)CC2)nc2ccccc12 | i | ? | i | i | i | i
CCC(=O)N1CCc2cc(-c3csc(NC(=O)c4ccco4)n3)ccc21 | i | i | i | i | ? | i
Nc1cc(-c2ccccc2)ccc1O | ? | 22µM | i | i | ? | 21µM
CCOc1ccc(S(=O)(=O)N2CCCCC2)cc1NC(=O)CN1C(=O)NC(C)(C2CC2)C1=O (stereo unspecified) | i | i[2.33 µM] | i | i | i | i
O=S(=O)(NC1CCCCCCC1)c1ccccc1 | i | i | i | i | i | i
Cc1[nH]n(-c2ccccc2)c(=O)c1N=Nc1cccc(Cl)c1 | ? | nt | i | ? | 22µM | i
COc1ccc(Cn2c(=O)n(-c3ccc(F)c(Cl)c3)c(=O)c3c2c2cc(OC)ccc2n3C)cc1 | i | i | i | i | i | nt
Cc1ccc(NC(=O)CCC(=O)Nc2nnc(C3CCCCC3)s2)cc1 | i | ? | i | i | i | ?
CCc1ccc2[nH]c(C(=O)Nc3ccc4c(c3)OCO4)cc2c1 | ? | 22.4µM | i | i | i | i
N#C/C(=C/c1ccccc1[N+](=O)[O-])c1nc(C2CC2)cs1 | 89.1µM | ? | i | ? | 10µM | i
Cc1nonc1OCCCNc1ccc([N+](=O)[O-])cc1Cl | i | 1.26µM | i | i | i | i
Cc1ccc(S(=O)(=O)N/N=C\c2cn(CC(N)=O)c3ccccc23)cc1C | i | 79µM | i | i | ? | i
Cn1c(=O)c2ccccc2n2c(CCl)nnc12 | i | i | i | i | i | i
Cc1ccc(Cn2cc(S(=O)(=O)c3ccc(C)cc3)c(=O)c3cc(F)c(N4CCCC4)cc32)cc1 | i | i | i | i | i | nt
O=C(COc1ncnc2ccccc12)N1CCN(C(=O)c2ccco2)CC1 | i | i | i | i | i | i
SMILES | JMJD2A Tudor inh | G9a block | VDR inh | HP1b binding inh | BAZ2B inh | PLK1 PBD inh
O=C(O)c1ccc2c(c1)-c1nc3ccccc3n1C2=O | 18µM | 40µM | i | i | ? | i
COc1ccccc1S(=O)(=O)N(C)C[C@H]1OCc2cn(nn2)CCCC(=O)N([C@@H](C)CO)C[C@@H]1C | nt | nt | nt | nt | nt | i
CC(C)n1c(O)c(N=NC(=O)Cc2csc(N3CCOCC3)n2)c2ccccc21 | i | ? | i | i | 40µM | i
CC(c1ccco1)N(C(=O)c1ccccc1NS(=O)(=O)c1cc([N+](=O)[O-])ccc1Cl)c1ccccn1 (stereo unspecified) | 25.1µM | 3.98µM | i | i | 79.4µM | i
Cc1ccccc1-c1nnc(SCC(=O)Nc2ccc(Cl)cc2)n1N | i | i | i | i | i | i
CC1CCN(S(=O)(=O)c2ccc3nc(NCc4ccccc4)ccc3c2)CC1 | i | i | i | i | i | nt
Cc1coc2c(C)c3oc(=O)c(CCC(=O)NCCc4ccccc4)c(C)c3cc12 | i | i | i | i | i | nt
